# Test results: PubChem BioAssay AID1259343 (VanderVen Lab, College of Veterinary Medicine, Cornell …, 2017)
# Among all 6,200 compounds or so, about 2,900 (47%) were called active. The set was probably picked from earlier hits. The list shows a part of the results. Unmarked numbers belong to inactive results. No stated cut-off is given here; in the data, active means inhibition above about 50%; inactive means the rest.
# Experiment: Mycobacterium tuberculosis growth inhibition, primary screen (AID 1259343)
# Conditions: inhibition: at 10 µM, active compounds read high; outcome: 10 uM
row,SMILES,inhibition
1,FC(F)Oc1ccc(NC(=S)Nc2ccc3c(c2)OCCO3)cc1,85.3% (active)
2,O=S(=O)(Nc1cc(F)ccc1F)c1cc(Cl)cc(Cl)c1,64.2% (active)
3,COc1ccccc1-c1cc(=O)c2cccc(OC)c2o1,-0.59%
4,O=S(=O)(Nc1nc2ccccc2s1)c1ccc(Cl)s1,93.7% (active)
5,CN(Cc1ccc(F)cc1)C(=O)NCc1ccc2c(c1)OCO2,67.4% (active)
6,CC(=NCCCn1ccnc1)c1c(-c2ccccc2)[nH]n(-c2nc3ccccc3s2)c1=O,52.5% (active)
7,O=C(CCc1nnc(CCCCc2ccccc2)o1)NCC[C@@H]1C[C@@H]2C=C[C@H]1C2,78.5% (active)
8,c1nc(NC2CCCCCC2)c2c3c(sc2n1)CCC3,68% (active)
9,CCOc1cccc(-c2cccc(-n3cnnc3)c2)c1,66% (active)
10,Cc1ccc(-c2cnc(C(O)c3cc(C)cc(C)c3)[nH]2)cc1 (centres undefined),61.7% (active)
11,O=C(C=Cc1ccc([N+](=O)[O-])cc1)c1ccc(F)cc1,25.8%
12,O=C1C=C2C(=CCOC2O)O1 (centres undefined),98.2% (active)
13,Clc1ccc2c(Oc3cccc(Br)c3)ccnc2c1,0.33%
14,Cn1cc(Br)cc1C(=O)Nc1cc2c(cc1Cl)OCO2,88.7% (active)
15,CC(C)(C)C1CCC(CN2CC(O)C(N3CCCC3)C2)CC1 (centres undefined),41.1%
16,Oc1ccc(Br)cc1-c1nc2cnccn2c1NC1CCCC1,37.9%
17,CC(=O)c1ccc(OCc2cc(C(=O)N(C)Cc3ccon3)no2)cc1,80.4% (active)
18,FC(F)(F)c1ccc(Sc2ncccn2)nc1,-12%
19,Cc1cn2c3c(=O)n(CC(=O)C(C)(C)C)c(=O)n(C)c3nc2n1C1CCCC1,-30.1%
20,CCc1c(C)nc(-n2nc(C)cc2NC(=O)c2ccc(OC)cc2)[nH]c1=O,99.8% (active)
21,COc1ccc(NC(=O)CSCc2ccccn2)cc1OC(F)F,17.9%
22,O=C1CSC2=NCN(c3ccc(I)cc3)CN12,63.4% (active)
23,CC(O)CNc1ncnc2c1c(-c1ccccc1)cn2-c1ccc(Cl)cc1 (centres undefined),99.4% (active)
24,COc1ccc(C=C2N=C(c3cccc(F)c3)OC2=O)cc1,3.76%
25,O=C(C=Cc1ccco1)NC12CC3CC(CC(C3)C1)C2,67.6% (active)

row,SMILES,inhibition
1,COc1ccc(NC(=O)Cc2ccccc2F)cc1Cl,14.2%
2,CCOC(=O)Cc1csc(NC(=S)NC(=O)c2cccs2)n1,88% (active)
3,CCOC(=O)NN=C(C)c1ccc(Cl)s1,19.5%
4,O=c1[nH]c(CN2CCN(c3ccccc3F)CC2)nc2ccsc12,13.7%
5,O=c1c2ccccc2[nH]c(=S)n1C1CCCC1,90.2% (active)
6,CCCc1nc(N2C[C@@H]3[C@H](C2)[C@H]2CC[C@@H]3O2)no1,-30.4%
7,O=C(Nc1ccc(Oc2ccccc2F)cc1)C1CCN(C2Cc3ccccc3C2)CC1,91.6% (active)
8,Cc1noc(C)c1C(=O)Nc1nc2cc(C(C)(C)C)ccc2o1,100% (active)
9,CCCSc1n[nH]c(=S)s1,-46%
10,Cc1ccccc1C(=O)Nc1cc(-c2ccco2)nn1-c1nc(C)c(C)c(=O)[nH]1,-10.1%
11,Cn1cc(-c2nn(-c3ccccc3)cc2C=NNC(N)=S)c2ccccc21,16.3%
12,Cc1nn(-c2ccccc2)c2[nH]cc(C(=O)NCc3ccccc3)c(=O)c12,51.6% (active)
13,CC(NC(=O)c1ccc(Br)o1)C1CC2CCC1C2 (centres undefined),37.7%
14,Cc1ccc(-c2nnc(SCC(=O)N3CCC(C)CC3)o2)cc1,-35.9%
15,CC(C)c1nnc(NS(=O)(=O)c2ccc(Cl)s2)s1,-36.5%
16,CC(NC(=O)c1ccc([N+](=O)[O-])o1)C12CC3CC(CC(C3)C1)C2 (centres undefined),106% (active)
17,COc1ccc(C)cc1NC(=O)N1CCN(CCCOC(c2ccc(Cl)cc2)c2ccc(Cl)cc2)CC1,-0.67%
18,C=CCN(CC=C)C(=S)NC(=O)c1ccc(C)cc1,98.4% (active)
19,Cc1cc2cc(C(=O)N3CCCC(C(=O)Nc4ccc(-c5ccco5)cc4)C3)ccc2o1 (centres undefined),-11.5%
20,N#Cc1cccc(CN2CCN3C(C(=O)Nc4ccc(-n5cccn5)cc4)=COC3=NC2=O)c1,85.8% (active)
21,O=C(O)COc1ccccc1-c1nc(-c2ccccc2)c(-c2ccccc2)[nH]1,13.8%
22,COc1ccc(C(=O)c2ccc(O)cc2)c(O)c1O,55.4% (active)
23,CN[C@H]1C[C@@H](N)[C@H](O)[C@@H](O[C@@H]2O[C@H](CO)[C@@H]3OC4(O[C@@H]3[C@@H]2O)O[C@H](C(N)CO)[C@H](O)[C@H](O)[C@H]4O)[C@@H]1O (some centres undefined),41.3%
24,Cc1ccccc1-c1nc(CN2CCN(c3ncc4ccccc4n3)CC2)c(C)o1,20.3%
